Hit rate of the full screen: of about 5,500 compounds, about 2,000 (36%) were called active. About 18% were inconclusive and are not listed. No stated cut-off is given here; in the data, active means normalized growth mostly below about 0.91 (no sharp cut-off); inconclusive means no clear call, values can overlap the other calls; inactive means mostly above about 0.92. The list shows a part of the results.
Experiment: chemical genetic growth profiling, strain panel (AID 1159580);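 further: tested at 20 µM; growth read once vehicle control cultures reached saturation at 30 °C; 1 = growth at the plate median or of vehicle wells; lower values mean less growth of the strain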
Conditions: growth OD

Measured: normalized growth

NC(=O)c1ccc[n+]([C@@H]2O[C@H](COP(=O)([O-])OP(=O)(O)OC[C@H]3O[C@@H](n4cnc5c(N)ncnc54)[C@H](OP(=O)(O)O)[C@@H]3O)[C@@H](O)[C@H]2O)c1
inactive: S. cerevisiae deletion strains, locus YAL013W, strain DEP1, active compounds read low 1.02 | S. cerevisiae deletion strains, locus YBR021W, strain FUR4, active compounds read low 1 | S. cerevisiae deletion strains, locus YBR229C, strain ROT2, active compounds read low 1.03 | S. cerevisiae deletion strains, locus YCL029C, strain bik1, active compounds read low 1 | S. cerevisiae deletion strains, locus YDL035C, strain GPR1, active compounds read low 1.06 | S. cerevisiae deletion strains, locus YDL074C, strain BRE1, active compounds read low 1.02 | S. cerevisiae deletion strains, locus YDL101C, strain DUN1, active compounds read low 1.02 | S. cerevisiae deletion strains, locus YDL134C, strain PPH21, active compounds read low 1.02 | S. cerevisiae deletion strains, locus YDL185W, strain tfp1, active compounds read low 0.994 | S. cerevisiae deletion strains, locus YDL192W, strain arf1, active compounds read low 1.01 | S. cerevisiae deletion strains, locus YDR101C, strain arx1, active compounds read low 1.01 | S. cerevisiae deletion strains, locus YDR150W, strain NUM1, active compounds read low 1.02 | S. cerevisiae deletion strains, locus YDR162C, strain NBP2, active compounds read low 1.03 | S. cerevisiae deletion strains, locus YDR318W, strain mcm21, active compounds read low 1.01 | S. cerevisiae deletion strains, locus YDR388W, active compounds read low 0.985 | S. cerevisiae deletion strains, locus YDR502C, strain sam2, active compounds read low 1.03 | S. cerevisiae deletion strains, locus YEL061C, strain CIN8, active compounds read low 1.02 | S. cerevisiae deletion strains, locus YER110C, active compounds read low 1 | S. cerevisiae deletion strains, locus YER155C, strain BEM2, active compounds read low 1 | S. cerevisiae deletion strains, locus YER167W, strain BCK2, active compounds read low 1.04 | S. cerevisiae deletion strains, locus YGL078C, strain dbp3, active compounds read low 0.995 | S. cerevisiae deletion strains, locus YGL086W, strain mad1, active compounds read low 1.04 | S. cerevisiae deletion strains, locus YGL248W, strain PDE1, active compounds read low 1.02 | S. cerevisiae deletion strains, locus YGR078C, strain PAC10, active compounds read low 1.04 | S. cerevisiae deletion strains, locus YGR135W, strain pre9, active compounds read low 1.02 | S. cerevisiae deletion strains, locus YGR229C, strain SMI1, active compounds read low 1.03 | S. cerevisiae deletion strains, locus YGR252W, strain gcn5, active compounds read low 1.03 | S. cerevisiae deletion strains, locus YHR030C, strain SLT2, active compounds read low 1.01 | S. cerevisiae deletion strains, locus YHR079C, strain IRE1 (second series), active compounds read low 1.01 | S. cerevisiae deletion strains, locus YHR094C, strain hxt1, active compounds read low 0.995 | S. cerevisiae deletion strains, locus YHR129C, strain ARP1, active compounds read low 1.02 | S. cerevisiae deletion strains, locus YHR200W, strain rpn10, active compounds read low 1 | S. cerevisiae deletion strains, locus YIL066C, strain RNR3, active compounds read low 1.03 | S. cerevisiae deletion strains, locus YIL073C, strain SPO22, active compounds read low 1.02 | S. cerevisiae deletion strains, locus YIL125W, strain kgd1, active compounds read low 0.981 | S. cerevisiae deletion strains, locus YIR030C, strain dcg1, active compounds read low 0.996 | S. cerevisiae deletion strains, locus YJL095W, strain BCK1, active compounds read low 1.03 | S. cerevisiae deletion strains, locus YJL134W, strain LCB3, active compounds read low 1.01 | S. cerevisiae deletion strains, locus YJL168C, strain set2, active compounds read low 0.996 | S. cerevisiae deletion strains, locus YJL187C, strain SWE1 (second series), active compounds read low 1.03 | S. cerevisiae deletion strains, locus YJR043C, strain POL32, active compounds read low 1.03 | S. cerevisiae deletion strains, locus YJR075W, strain HOC1, active compounds read low 1.05 | S. cerevisiae deletion strains, locus YKL009W, strain mrt4, active compounds read low 1.02 | S. cerevisiae deletion strains, locus YKL068W, active compounds read low 0.999 | S. cerevisiae deletion strains, locus YKL085W, strain MDH1 (second series), active compounds read low 0.99 | S. cerevisiae deletion strains, locus YKL085W, strain MDH1, active compounds read low 0.99 | S. cerevisiae deletion strains, locus YKL190W, strain CNB1, active compounds read low 1.01 | S. cerevisiae deletion strains, locus YKR001C, strain vps1, active compounds read low 0.996 | S. cerevisiae deletion strains, locus YLR039C, strain RIC1, active compounds read low 1.04 | S. cerevisiae deletion strains, locus YLR058C, strain SHM2, active compounds read low 1.02 | S. cerevisiae deletion strains, locus YLR102C, strain apc9, active compounds read low 0.99 | S. cerevisiae deletion strains, locus YLR262C, strain YPT6, active compounds read low 1.08 | S. cerevisiae deletion strains, locus YLR268W, strain sec22, active compounds read low 0.949 | S. cerevisiae deletion strains, locus YLR330W, strain CHS5, active compounds read low 1.01 | S. cerevisiae deletion strains, locus YLR342W, strain FKS1 (second series), active compounds read low 1.04 | S. cerevisiae deletion strains, locus YLR371W, strain rom2, active compounds read low 0.987 | S. cerevisiae deletion strains, locus YLR418C, strain cdc73, active compounds read low 1.04 | S. cerevisiae deletion strains, locus YML016C, strain PPZ1, active compounds read low 1.02 | S. cerevisiae deletion strains, locus YML032C, strain rad52, active compounds read low 0.979 | S. cerevisiae deletion strains, locus YML124C, strain tub3, active compounds read low 0.991 | S. cerevisiae deletion strains, locus YMR078C, strain ctf18, active compounds read low 0.995 | S. cerevisiae deletion strains, locus YMR223W, strain ubp8, active compounds read low 1.04 | S. cerevisiae deletion strains, locus YMR263W, strain SAP30, active compounds read low 1.04 | S. cerevisiae deletion strains, locus YMR307W, strain GAS1, active compounds read low 1.07 | S. cerevisiae deletion strains, locus YNL067W, strain RPL9B, active compounds read low 1.04 | S. cerevisiae deletion strains, locus YNL128W, strain TEP1, active compounds read low 1.05 | S. cerevisiae deletion strains, locus YNL153C, strain GIM3, active compounds read low 1.02 | S. cerevisiae deletion strains, locus YNL233W, strain BNI4, active compounds read low 1.03 | S. cerevisiae deletion strains, locus YNL250W, strain rad50, active compounds read low 0.995 | S. cerevisiae deletion strains, locus YNL271C, strain bni1, active compounds read low 0.993 | S. cerevisiae deletion strains, locus YNL298W, strain CLA4, active compounds read low 0.989 | S. cerevisiae deletion strains, locus YNL307C, strain MCK1, active compounds read low 1.01 | S. cerevisiae deletion strains, locus YNL322C, strain KRE1, active compounds read low 1.01 | S. cerevisiae deletion strains, locus YNR052C, strain pop2, active compounds read low 0.991 | S. cerevisiae deletion strains, locus YOL006C, strain TOP1, active compounds read low 1.03 | S. cerevisiae deletion strains, locus YOL012C, strain htz1 0.919 | S. cerevisiae deletion strains, locus YOL147C, strain pex11, active compounds read low 0.995 | S. cerevisiae deletion strains, locus YOR061W, strain CKA2, active compounds read low 1.02 | S. cerevisiae deletion strains, locus YOR069W, strain VPS5, active compounds read low 1.01 | S. cerevisiae deletion strains, locus YOR136W, strain idh2, active compounds read low 1.01 | S. cerevisiae deletion strains, locus YOR144C, strain elg1, active compounds read low 0.984 | S. cerevisiae deletion strains, locus YOR184W, strain ser1, active compounds read low 1.02 | S. cerevisiae deletion strains, locus YOR316C, strain cot1, active compounds read low 0.997 | S. cerevisiae deletion strains, locus YPL055C, strain LGE1, active compounds read low 1.05 | S. cerevisiae deletion strains, locus YPL241C, strain CIN2, active compounds read low 1.02 | S. cerevisiae deletion strains, locus YPR119W, strain clb2, active compounds read low 0.986 | S. cerevisiae deletion strains, locus YPR141C, strain kar3, active compounds read low 0.978 | S. cerevisiae deletion strains, locus YPR163C, strain tif3, active compounds read low 0.997 | S. cerevisiae deletion strains, locus YPR167C, strain met16, active compounds read low 0.99 | S. cerevisiae deletion strains, strain wtn01, active compounds read low 1 | S. cerevisiae strains, strain wild type, active compounds read low 1.03
